# Measured values: PubChem BioAssay
# Where “and” joins values, the source holds several entries; their conditions need not be identical. Equal values may be shown once. Calls of active or inactive are those of the source. Unless noted, no rule for the calls is given here.
# Tests used:
# [1] = compounds altering circadian rhythm period length – cell-based, LOPAC library, luminescence reporter (AID 2774); settings: circadian reporter cells, at 7 µM, actives lie on both sides;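 also: values are relative to mean of DMSO wells on each plate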
# [2] = test system: Hepatitis C virus NS3 helicase; assay: blockers of NS3h binding to ssDNA – biochemical, fluorescence polarization, LOPAC1280 library, primary screen (AID 687035; in the data active = inhibition above about 37%); settings: Purified HCV NS3 helicase, Cy5-dT15 ssDNA binding fluorescence polarization; stronger effect = higher value; concentration not given here
# [3] = compounds altering Cy5-DNA-NS3h complex signal – biochemical, LOPAC1280, artefact control for HCV NS3 helicase inhibitor project (AID 687037); settings: Cy5-DNA-NS3h complex fluorescence interference counterscreen
# [4] = test system: Aerobactin synthetase IucA (Klebsiella pneumoniae, hypervirulent); assay: biochemical IucA inhibition screen of LOPAC library by absorbance (AID 1346212); settings: IucA enzyme assay, absorbance (OD) readout; stronger effect = lower value;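 tested at 8 µM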;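 also: 100% = no compound wells and 0% = no enzyme wells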
# [5] = viability loss with induced miR-34 in A549 – imaging, A549 dox-inducible miR-34, nuclei and caspase counts, primary screen (AID 1347080;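 active = compounds whose cell count with miR-34 switched on is under 0.7 times the count with it off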); settings: A549 miR-34 inducible, Hoechst nuclei count, 48 h
# [6] = blockers of cellular phospholipid synthesis – cell-based, LOPAC library, screen 4, primary screen (AID 1347384); settings: animal cells, phospholipid biosynthesis inhibition screen; at 10 µM
# [7] = galactose survival enhancers in mitochondrial complex I cybrids – cell-based, galactose medium, ATP luminescence, primary screen (AID 1645843;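 active = z-score of at least 1.8 in each of two replicates, scored against plate mean and spread of sample wells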;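 also: positive z means more ATP and so rescue of galactose-driven cybrid death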); settings: complex I mutant cybrid cells, 72 h, stronger effect = higher value
# [8] = P. berghei load reduction in hepatocytes – cell-based, HepG2, luciferase luminescence, HepG2 viability, primary screen (AID 624349; in the data active = parasite load remaining mostly below about 12%, no sharp cut-off; inactive = mostly above about 10%;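 also: 100% = mean of DMSO negative control wells on the same plate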); settings: P. berghei liver stage in HepG2, luciferase luminescence, concentration not given here; parasite load remaining: stronger effect = lower value; viability: measured here: HepG2 viability without parasites
# [9] = MELAS cybrid and Rieske KO viability enhancers – cell-based, MELAS cybrids, Rieske KO mouse fibroblasts, CellTiter-Glo, primary screen (AID 1508586;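 active = mean z-score across replicates of 1.96 or higher in either the MELAS or the Rieske mutant cell line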;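 also: z relative to plate mean and SD of compound and empty wells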); settings: low glucose
# [10] = measured here: relative caspase fold change +Dox/-Dox
# [11] = measured here: total cells with miR-34 induction, stronger effect = lower value
# [12] = measured here: total cells without miR-34 induction
smiles,measurement,setting,value
NCC(CP(=O)(O)O)c1ccc(Cl)cc1 (centres undefined),period change,[1],0.02 h (inactive)
same,inhibition,[2],-1% (inactive)
same,fluorescence ratio (interference),[3],1 (inactive)
same,remaining activity,[4],107% (inactive)
same,fold change,[5]; stronger effect = lower value,1 (inactive)
same,fold change,[5]; [10],1.21
same,cell count,[5]; [11],9470
same,cell count,[5]; [12],9430
same,outcome,[6],inactive
same,z-score,[7],0.615 (inactive)
O=[N+]([O-])c1ccc2nc(N3CCNCC3)ccc2c1,period change,[1],-0.09 h (inactive)
same,inhibition,[2],-1% (inactive)
same,fluorescence ratio (interference),[3],1 (inactive)
same,remaining activity,[4],117% (inactive)
same,fold change,[5]; stronger effect = lower value,1.07 (inactive)
same,fold change,[5]; [10],1.56
same,cell count,[5]; [11],8660
same,cell count,[5]; [12],8090
same,outcome,[6],inactive
same,z-score,[7],-1.12 (inactive)
CNC(=O)OCC[N+](C)(C)C,period change,[1],-0.01 h (inactive)
same,remaining activity,[4],109% (inactive)
CCCN1CCC[C@@H](c2cccc(C#N)c2)C1,period change,[1],-0.025 h (inactive)
same,remaining activity,[4],122% (inactive)
Oc1ccc2c3c1O[C@H]1c4[nH]c5ccccc5c4C[C@@]4(O)[C@@H](C2)N(CC2CC2)CC[C@]314,parasite load remaining,[8],47.8% (inactive)
same,viability,[8],98.5%
same,remaining activity,[4],108% (inactive)
same,fold change,[5]; stronger effect = lower value,0.934 (inactive)
same,fold change,[5]; [10],1.1
same,cell count,[5]; [11],8700
same,cell count,[5]; [12],9320
same,z-score,"[9]; MELAS cybrid survival, CellTiter-Glo 48 h, stronger effect = higher value",0.24 (inactive)
same,z-score,"[9]; Rieske KO mouse fibroblast survival, CellTiter-Glo 72 h",0.662
same,z-score,[7],-0.405 (inactive)
COC(=O)c1cc2c(cn1)[nH]c1ccccc12,period change,[1],0.035 h (inactive)
same,remaining activity,[4],104% (inactive)
COc1cc(C=C(C#N)C#N)cc(O)c1O,period change,[1],-0.12 h (inactive)
same,remaining activity,[4],117% (inactive)
CC(C)(O)[C@@H]1C2OC(=O)C1[C@]1(O)C[C@H]3O[C@]34C(=O)O[C@H]2[C@]14C (some centres undefined) (tested in a mixture with another compound),remaining activity,[4],128% (inactive)
same,outcome,[6],inactive
COc1ccc2c3c1O[C@H]1C(=O)CC[C@@]4(O)C(C2)N(CC2CC2)CCC314 (some centres undefined),period change,[1],-0.115 h (inactive)
same,remaining activity,[4],120% (inactive)
CN(N=O)c1cc(O)ccc1O,period change,[1],0.05 h (inactive)
same,inhibition,[2],-1% (inactive)
same,fluorescence ratio (interference),[3],1 (inactive)
same,remaining activity,[4],103% (inactive)
same,fold change,[5]; stronger effect = lower value,1.03 (inactive)
same,fold change,[5]; [10],1.21
same,cell count,[5]; [11],9960
same,cell count,[5]; [12],9640
same,z-score,[7],-1.04 (inactive)
C[C@H]1OC[C@@H](C[N+](C)(C)C)O1,period change,[1],-0.07 h (inactive)
same,remaining activity,[4],81.5% (inactive)
O=[N+]([O-])/C=C/c1ccc2c(c1)OCO2,parasite load remaining,[8],42.5% (inactive)
same,viability,[8],65.7%
same,inhibition,[2],-1% (inactive)
same,fluorescence ratio (interference),[3],1 (inactive)
same,remaining activity,[4],107% (inactive)
same,fold change,[5]; stronger effect = lower value,1.45 (inactive)
same,fold change,[5]; [10],0.546
same,cell count,[5]; [11],2000
same,cell count,[5]; [12],1380
same,outcome,[6],inactive
same,z-score,[7],-0.995 (inactive)
CC12CCC3C(CCC4=C(O)C(=O)CCC43C)C1CCC2=O (centres undefined),period change,[1],-0.08 h (inactive)
same,inhibition,[2],-3% (inactive)
same,fluorescence ratio (interference),[3],1 (inactive)
same,remaining activity,[4],113% (inactive)
C[C@H](Cc1ccc2c(c1)OC(C(=O)O)(C(=O)O)O2)NC[C@H](O)c1cccc(Cl)c1,period change,[1],0.1 h (inactive)
same,inhibition,[2],-3% (inactive)
same,fluorescence ratio (interference),[3],1 (inactive)
same,remaining activity,[4],117% (inactive)
same,fold change,"[5]; stronger effect = lower value, cell number ratio, induced over uninduced",1.02 (inactive)
same,fold change,[5]; [10],1.78
same,cell count,[5]; [11],10500
same,cell count,[5]; [12],10300
same,z-score,[7],0.755 (inactive)
N[C@@H](CCl)C(=O)O,period change,[1],0.125 h (inactive)
same,inhibition,[2],-3% (inactive)
same,fluorescence ratio (interference),[3],1 (inactive)
same,remaining activity,[4],104% (inactive)
Cc1cc([C@@H]2CCCN2C)on1,inhibition,[2],-6% (inactive)
same,fluorescence ratio (interference),[3],1 (inactive)
same,remaining activity,[4],91.6% (inactive)
same,fold change,[5]; stronger effect = lower value,0.924 (inactive)
same,fold change,[5]; [10],1.47
same,cell count,[5]; [11],9420
same,cell count,[5]; [12],10200
same,outcome,[6],inactive
same,z-score,[7],0.41 (inactive)
N[C@H](CCCCCP(=O)(O)O)C(=O)O,period change,[1],-0.025 h (inactive)
same,remaining activity,[4],114% (inactive)
CC1Cc2cc3c(cc2C(c2ccc(N)cc2)=NN1)OCO3 (centres undefined),period change,[1],0.09 h (inactive)
same,remaining activity,[4],102% (inactive)
O=C(OC1CCN(CCCl)CC1)C(c1ccccc1)c1ccccc1,period change,[1],-0.15 h (inactive)
same,remaining activity,[4],106% (inactive)
NCC#Cc1ccccc1,period change,[1],0.045 h (inactive)
same,remaining activity,[4],96.6% (inactive)
CCCN(CCC)[C@@H]1CCc2c(F)ccc(O)c2C1,period change,[1],-0.015 h (inactive)
same,remaining activity,[4],110% (inactive)
O=P(O)(O)C(Cl)(Cl)P(=O)(O)O,period change,[1],-0.115 h (inactive)
same,inhibition,[2],-2% (inactive)
same,fluorescence ratio (interference),[3],1 (inactive)
same,remaining activity,[4],94.8% (inactive)
same,fold change,[5]; stronger effect = lower value,0.966 (inactive) and 0.892 (inactive)
same,fold change,[5]; [10],1.44 and 0.98
same,cell count,[5]; [11],9450 and 9630
same,cell count,[5]; [12],9790 and 10800
same,z-score,[7],1.8 (inactive) and 0.645 (inactive)
CCN(CCCl)Cc1ccccc1Br,period change,[1],-0.02 h (inactive)
same,inhibition,[2],-2% (inactive)
same,fluorescence ratio (interference),[3],1 (inactive)
same,remaining activity,[4],111% (inactive)
O=[N+]([O-])c1ccc(O[C@@H]2O[C@H](CO)[C@@H](O)[C@H](O)[C@H]2F)c([N+](=O)[O-])c1,period change,[1],-0.07 h (inactive)
same,remaining activity,[4],96.8% (inactive)
CCCN(CCC)C(=O)Cc1c(-c2ccc(Cl)cc2)nc2c(Cl)cc(Cl)cn12,period change,[1],-0.05 h (inactive)
same,remaining activity,[4],120% (inactive)
C[N+]1(C)C2CC(OC(=O)[C@H](CO)c3ccccc3)CC1C1OC12 (some centres undefined),period change,[1],-0.095 hour (inactive) and 0.155 hour (inactive)
same,inhibition,[2],-1% (inactive) and 0% (inactive)
same,fluorescence ratio (interference),[3],1 (inactive)
same,remaining activity,[4],96.4% (inactive)
same,fold change,[5]; stronger effect = lower value,0.984 (inactive) and 1.04 (inactive)
same,fold change,[5]; [10],0.938 and 1.11
same,cell count,[5]; [11],10100 and 9050
same,cell count,[5]; [12],10300 and 8720
same,z-score,[7],0.475 (inactive) and 0.45 (inactive)
Clc1ccc(C(c2ccc(Cl)cc2)n2cc[n+](CC(OCc3ccc(Cl)cc3Cl)c3ccc(Cl)cc3Cl)c2)cc1 (centres undefined),period change,[1],-0.26 h (inactive)
same,inhibition,[2],-3% (inactive)
same,fluorescence ratio (interference),[3],0.9 (inactive)
same,remaining activity,[4],106% (inactive)
same,fold change,[5]; stronger effect = lower value,0.883 (inactive)
same,fold change,[5]; [10],1.87
same,cell count,[5]; [11],1420
same,cell count,[5]; [12],1610
same,z-score,[7],-1.52 (inactive)
CC(=O)[C@H]1CC[C@H]2[C@@H]3CC[C@H]4C[C@](C)(O)CC[C@]4(C)[C@H]3CC[C@]12C,inhibition,[2],-2% (inactive)
same,fluorescence ratio (interference),[3],1 (inactive)
same,remaining activity,[4],116% (inactive)
same,fold change,[5]; stronger effect = lower value,0.971 (inactive)
same,fold change,[5]; [10],1.33
same,cell count,[5]; [11],10300
same,cell count,[5]; [12],10600
same,outcome,[6],inactive
same,z-score,[7],-0.05 (inactive)
